# Screens from PubChem.
# A selection: hits, their analogues and other compounds. The true share with any hit is near 5.7%.
# RORgamma inh: qHTS for inhibitors of ROR gamma transcriptional activity. Nuclear receptor ROR-gamma (Mus musculus), P51450. Potency, µM (doses to about 53.6 µM), most hits filed as inhibitors. hit rate 5.4% among 310,000. AID 2551, 2010. Drosophila S2 Gal4-RORgamma UAS-luciferase reporter, 20 h; further: nearly all actives have a fitted effect of over 60% in size
#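 A Gal4/UAS one-hybrid system in insect cells: metallothionein-promoter Gal4–ROR gamma fusion plus Photinus luciferase reporter. Copper sulfate 700 uM final, 20 hr ambient incubation, luminescent detection after 10 min with reagent.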
# NPSR antag: qHTS Assay for Antagonists of the Neuropeptide S Receptor: cAMP Signal Transduction; AID 1461, 2008; Potency, µM (top dose mostly 38.3 µM), usual class: inhibitors; Q6W5P4; hit rate 1% among 220,000; CHO-NPSR cells, cAMP TR-FRET, antagonist mode; further: nearly all actives have a fitted effect of over 50% in size
# Target sequence (Q6W5P4 whole entry, looked up): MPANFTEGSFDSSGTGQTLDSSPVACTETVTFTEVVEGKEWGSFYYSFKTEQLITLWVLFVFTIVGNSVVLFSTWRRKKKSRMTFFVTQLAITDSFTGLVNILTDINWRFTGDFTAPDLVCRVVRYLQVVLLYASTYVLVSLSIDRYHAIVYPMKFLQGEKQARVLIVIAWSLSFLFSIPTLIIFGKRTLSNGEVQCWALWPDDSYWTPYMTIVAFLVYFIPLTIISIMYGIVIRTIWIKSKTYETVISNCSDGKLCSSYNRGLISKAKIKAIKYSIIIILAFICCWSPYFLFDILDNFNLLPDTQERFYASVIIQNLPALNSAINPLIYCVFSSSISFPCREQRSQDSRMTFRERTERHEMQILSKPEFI
# B2AR arrestin: qHTS assay of beta-arrestin-biased ligands of beta2-adrenergic receptor; Beta-2 adrenergic receptor (Homo sapiens), P07550; beta-arrestin recruitment to beta2AR, cell-based reporter; Potency, µM (series often up to 46.1 µM), hits mostly activators; hit rate 0.02% among 330,000; AID 492947, 2010; further: nearly all actives have a fitted effect of over 65% in size
# Gal4-VP16 FLuc: VP16 counterscreen qHTS for inhibitors of ROR gamma transcriptional activity | Drosophila S2 Gal4-VP16 UAS-luciferase, luminescence, 20 h | hit rate 3.5% among 310,000 | Potency, µM (titrated, usually from 53.6 µM), most hits filed as inhibitors;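 further: Gal4-VP16 expression switched on by copper sulfate through the metallothionein promoter; nearly all actives have a fitted effect of over 50% in size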
# A number is an active result; n = inactive; u = inconclusive; x = not tested or not shown. The call rests on the fitted dose curve; in most records, active means well fitted curve in the direction sought with a large enough effect; inconclusive means small, poorly fitted or top-dose-only effect, or another doubt; inactive means no such curve, though single readings can be large; an effect the other way counts as inactive or inconclusive.
SMILES,RORgamma inh,NPSR antag,B2AR arrestin,Gal4-VP16 FLuc
Nc1ccccc1N=Cc1c(O)n(CCC2=CCCCC2)c(=O)[nH]c1=O,n,n,n,n
O=Nc1ccc(Nc2ccccc2)cc1,n,x,x,u
CN(C)c1ncc(/C=C2/C(=O)NC(=S)N(C3CCCCC3)C2=O)cn1,n,10µM,n,n
O=C1C(=O)c2ccccc2-c2ccccc21,2µM,3.2µM,n,3.2µM
Cc1cccc(N2C(=O)NC(=O)/C(=C\c3cccn3-c3ccc(Cl)cc3)C2=O)c1,u,u,n,u
CC(C)CCNC(=O)CNC(=O)[C@@H](C)NC(=O)[C@@H](N)Cc1ccc(O)cc1,n,x,x,n
O=C(NC(O)C(Cl)(Cl)Cl)NC(O)C(Cl)(Cl)Cl (centres undefined),n,x,x,n
C[C@H]1O[C@@H](O[C@H]2[C@@H](O)C[C@H](O[C@H]3[C@@H](O)C[C@H](O[C@H]4CC[C@]5(C)C6CC[C@]7(C)[C@@H](C8=CC(=O)OC8)CC[C@]7(O)C6CC[C@@H]5C4)O[C@@H]3C)O[C@@H]2C)C[C@H](O)[C@@H]1O (some centres undefined),2.5µM,x,x,n
CC1O[C@@H](O[C@@H]2C(O)C[C@H](O[C@@H]3C(O)C[C@@H](OC4CC[C@@]5(C)C6CC[C@]7(C)C(C8=CC(=O)OC8)CC[C@@]7(O)C6CC[C@@H]5C4)OC3C)OC2C)CC(O)[C@H]1O (some centres undefined),3.2µM,x,x,n
O=C(N/N=C/c1c(O)n(-c2ccccc2)c(=O)[nH]c1=O)c1ccncc1,n,n,n,n
Cc1ccc(NC(=O)c2snnc2C)cc1Cl,n,n,n,n
O=C(N/N=C/c1c(O)n(Cc2ccc(F)cc2)c(=O)[nH]c1=O)c1ccccc1,13µM,n,n,n
O=c1[nH]c(=S)n(CCC2=CCCCC2)c(O)c1C=NCc1cccnc1,n,n,n,n
O=C(Cc1coc2cc3c(cc12)CCC3)OCC(=O)N1CCCC1=O,n,n,n,u
CC1OC(OC2C(O)CC(OC3C(O)CC(OC4CCC5(C)C(CCC6C5CCC5(C)C(C7=CC(=O)OC7)CCC65O)C4)OC3C)OC2C)CC(O)C1O (centres undefined),1.1µM,x,x,n
O=C(N/N=C/c1c(O)n(CCC2=CCCCC2)c(=S)[nH]c1=O)c1ccccc1,5µM,n,n,u
C[C@]12CC[C@H]3[C@@H](CC[C@@]45O[C@@H]4C(=O)C(C#N)C[C@]35C)[C@@H]1CC[C@@H]2O (some centres undefined),u,x,x,n
CSc1ncc(/C=C2/C(=O)NC(=O)N(C3CCCCC3)C2=O)cn1,n,u,n,n
O=C(CSc1nnc(NC(=O)c2ccccc2[N+](=O)[O-])s1)NCc1ccco1,u,x,n,n
CC[C@]1(O)CC[C@H]2[C@@H]3CCC4=CCCC[C@@H]4[C@H]3CC[C@@]21C,n,x,x,n
Cn1cc[n+](C)c1P(=S)(c1ccccc1)c1ccccc1,n,5µM,n,n
CN1C(=O)/C(=C/c2ccc(Cl)s2)C(=O)NC1=S,11µM,x,n,13µM
O=C(N/N=C/c1c(O)n(CCC2=CCCCC2)c(=O)[nH]c1=O)c1ccccc1,11µM,n,n,u
CCCN1CCCC2Cc3nc(N)ncc3CC21 (centres undefined),n,x,x,n
C=CCBr,n,x,x,n
SMILES,RORgamma inh,NPSR antag,B2AR arrestin,Gal4-VP16 FLuc
CC(=O)O[C@H]1C[C@H](O[C@H]2[C@@H](O)CC(O[C@H]3[C@@H](O)C[C@H](O[C@H]4CC[C@@]5(C)[C@H](CC[C@@H]6[C@@H]5CC[C@]5(C)[C@@H](C7=CC(=O)OC7)CC[C@]65O)C4)O[C@@H]3C)O[C@@H]2C)O[C@H](C)[C@H]1O[C@@H]1O[C@H](CO)[C@@H](O)[C@H](O)[C@H]1O (some centres undefined),u,x,x,n
COc1ccc(OCc2n[nH]c(=S)n2Cc2ccco2)cc1,5.6µM,n,n,u
[O-][Cl+]O,n,x,x,n
c1ccc(N2CCC3(CCNCC3)CC2)cc1,n,x,x,n
O=C(N/N=C/c1c(O)n(-c2ccccc2)c(=S)[nH]c1=O)c1ccccc1,7.9µM,n,n,n
C[C@@H](NC(=O)[C@@H](N)Cc1ccc(O)cc1)C(=O)NCC(=O)N(C)[C@@H](Cc1ccccc1)C(=O)NCCO,n,x,x,n
COC(=O)NC/C=C\c1nc(CC/C=C\C(=O)O[C@H]2C[C@H]3CC(=O)O[C@@H](/C=C\CC(C)C)C[C@@H]4CC[C@H](C)[C@H](C[C@@H](OC)C[C@H](C2)O3)O4)co1,0.0056µM,x,x,u
Cc1cccc(-n2c(O)c(/C=N/NC(=O)c3ccncc3)c(=O)[nH]c2=O)c1,35µM,n,n,n
C[C@@H]1O[C@@H](O[C@H]2CC[C@]3(C=O)C4CC[C@]5(C)[C@@H](C6=CC(=O)OC6)CC[C@]5(O)[C@@H]4CC[C@]3(O)C2)[C@H](O)[C@H](O)[C@H]1O (some centres undefined),n,x,x,n
Cc1ccsc1/C=C1\C(=O)NC(=S)N(C)C1=O,u,x,n,22µM
C[C@]12CC[C@H](O)C[C@H]1CC[C@@H]1[C@@H]2CC[C@]2(C)[C@@H](C3=CC(=O)OC3)CC[C@]12O,x,x,n,x
O=C(N/N=C/c1c(O)n(C2CC2)c(=S)[nH]c1=O)c1ccccc1O,5.6µM,u,n,7.1µM
Cc1cc(C)cc(N2C(=O)NC(=O)/C(=C/c3cccn3-c3ccc(Cl)cc3)C2=O)c1,32µM,n,n,11µM
O=C(N/N=C\C1C(=O)NC(=S)N(c2ccccc2)C1=O)c1ccc(O)cc1 (centres undefined),1.4µM,n,n,2.5µM
CCCCC(=O)N/N=C/c1c(O)n(CC)c(=S)[nH]c1=O,11µM,n,n,u
CCCCCCC(=O)N/N=C/c1c(O)n(CCCC)c(=S)[nH]c1=O,u,n,n,n
NC1=C(Br)C(=O)c2ccccc2C1=O,u,n,n,u
c1csc(CN2CCC3(CCNCC3)CC2)n1,n,x,x,n
CCCCC(=O)N/N=C/c1c(O)n(CCc2ccccc2)c(=O)[nH]c1=O,10µM,n,n,n
CO[C@H]1[C@@H](O)CC(OC2[C@@H](O)CC(OC3[C@@H](O)C[C@H](OC4CC[C@@]5(C)C(CCC6C5CC(O)[C@]5(C)[C@H](C7=CC(=O)OC7)CCC65O)C4)O[C@@H]3C)O[C@@H]2C)O[C@@H]1C (some centres undefined),2.5µM,x,x,n
CC(=O)OC1CC(OC2C(O)CC(OC3C(O)CC(OC4CCC5(C)C(CCC6C5CC(O)C5(C)C(C7=CC(=O)OC7)CCC65O)C4)OC3C)OC2C)OC(C)C1OC1OC(CO)C(O)C(O)C1O (centres undefined),n,x,x,u
OC(c1cccc(Cl)c1)(c1cccc(Cl)c1)C1CN2CCC1CC2 (centres undefined),6.3µM,u,n,11µM
